Experimental data from PubChem BioAssay (Tox21).
Records with an inconclusive call do not appear. Active and inactive are the calls of the source. Calls follow the shape of the dose curve; as a rule, active = well fitted curve in the direction sought with a large enough effect in the repeat runs; inconclusive = weak or mixed curves; inactive = no such curve, though single readings can be large; an effect the other way counts as inactive or inconclusive.

Experiments:
[1] = qHTS assay to identify small molecule agonists of the RXR signaling pathway - cell viability counter screen (AID 1159529); also: series mostly up to about 77 µM; nearly all actives have a fitted effect of over 50% in size
In short: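 Compounds dissolved in DMSO were pinned onto HEK 293T cells carrying a beta-lactamase reporter under RXR-alpha control and incubated 16 hr. Cytotoxicity was then quantified by CellTiter-Glo luminescence.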

[2] = qHTS assay to identify small molecule antagonists of the retinoid acid receptor (RAR) signaling pathway - cell viability counter screen (AID 1159551); also: nearly all actives have a fitted effect of over 35% in size
In short: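 C3RL4 cells were seeded overnight at 37 C, then treated with compounds plus 1 uM (final) retinol for 6 h at 37 C. Viability was read as ATP by CellTiter-Glo luminescence after 30 min at room temperature.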

[3] = qHTS assay to identify small molecule antagonists of the retinoic acid receptor (RAR) signaling pathway (AID 1159552; also: nearly all actives have a fitted effect of over 50% in size)
In short: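 Test chemicals and DMSO controls were pin-transferred onto C3RL4 cells a day after seeding; retinol (1 uM final) followed at once. Luminescent reporter output was quantified after 6 hr of co-incubation and 30 min with detection reagent.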

[4] = qHTS assay to identify small molecule agonists of the retinoic acid receptor (RAR) signaling pathway (AID 1159553); also: potency is read from the fitted curve at half-maximal effect
In short: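 C3RL4 cells carrying a RARE luciferase reporter were plated overnight at 37 C, then exposed to compounds in DMSO for 6 hr at 37 C and 5% CO2. Luminescence was read 30 min after luciferase reagent addition at room temperature.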

[5] = qHTS assay to identify small molecule antagonists of the estrogen related receptor (ERR) signaling pathway from Tox21 library - cell viability counter screen (AID 1224834); also: nearly all actives have a fitted effect of over 30% in size
In short: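 ERR reporter cells were plated 6 h before compound addition, then exposed to test compounds in DMSO for 17.5 h at 37 C. Viability was read as CellTiter-Fluor fluorescence after a 30-minute incubation at 37 C.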

[6] = biological target: Luciferin 4-monooxygenase (Photinus pyralis) (UniProt P08659); test: qHTS assay to identify small molecule inhibitors of firefly luciferase (AID 1224835); also: nearly all actives have a fitted effect of over 25% in size; also: potency is read from the fitted curve at half-maximal effect; as to activity change, negative = inhibition: series mostly up to about 120 µM
In short: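 Biochemical qHTS: compounds run as interplate titrations against purified firefly enzyme, with D-luciferin and ATP each at its KM concentration. Light output recorded by CCD imaging.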

[7] = qHTS assay to identify small molecule agonists of the constitutive androstane receptor (CAR) signaling pathway - cell viability counter screen (AID 1224836); also: series mostly up to about 92 µM; nearly all actives have a fitted effect of over 45% in size
In short: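 23 h treatment, 37 C, 5% CO2. Cell line: HepG2 stably expressing hCAR with a CYP2B6-2.2kb construct. Co-treatment: PK11195, 0.75 uM final. Read-out: CellTiter-Fluor fluorescence intensity.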

[8] = qHTS assay to identify small molecule antagonists of the constitutive androstane receptor (CAR) signaling pathway - cell viability counter screen (AID 1224837); also: series mostly up to about 92 µM; nearly all actives have a fitted effect of over 45% in size
In short: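 HepG2 cells stably expressing hCAR and a CYP2B6-2.2kb reporter were plated and pre-incubated 4 hr at 37 C/5% CO2, then given compounds at 15 concentrations plus 50 nM CITCO (final). After 23 hr, viability was read by CellTiter-Fluor fluorescence.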

[9] = biological target: Nuclear receptor subfamily 1 group I member 3 (Homo sapiens) (UniProt Q14994); test: qHTS assay to identify small molecule antagonists of the constitutive androstane receptor (CAR) signaling pathway (AID 1224838); also: nearly all actives have a fitted effect of over 40% in size
In short: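 HepG2 cells stably co-transfected with hCAR and a CYP2B6-2.2kb luciferase reporter were seeded 4 h before compound addition at 15 concentrations. Cells were stimulated with 50 nM CITCO (final) for 24 h at 37 C; luciferase luminescence was then read.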

[10] = biological target: Nuclear receptor subfamily 1 group I member 3 (Homo sapiens) (UniProt Q14994); test: qHTS assay to identify small molecule agonists of the constitutive androstane receptor (CAR) signaling pathway (AID 1224839); also: nearly all actives have a fitted effect of over 15% in size; also: potency is read from the fitted curve at half-maximal effect;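 as to activation: HepG2 cells stably carrying human CAR and a CYP2B6 luciferase reporter; series mostly up to about 92 µM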
In short: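 Compounds tested at 15 concentrations on HepG2 cells stably harbouring hCAR and CYP2B6-2.2kb reporter constructs, co-treated with PK11195 (0.75 uM final), 24 h at 37 C; luminescent reporter signal quantified.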
% is scaled to controls: 0 for no effect and ±100 for the full control effect.

Chain of Luciferin 4-monooxygenase (Photinus pyralis) (P08659 whole entry, looked up): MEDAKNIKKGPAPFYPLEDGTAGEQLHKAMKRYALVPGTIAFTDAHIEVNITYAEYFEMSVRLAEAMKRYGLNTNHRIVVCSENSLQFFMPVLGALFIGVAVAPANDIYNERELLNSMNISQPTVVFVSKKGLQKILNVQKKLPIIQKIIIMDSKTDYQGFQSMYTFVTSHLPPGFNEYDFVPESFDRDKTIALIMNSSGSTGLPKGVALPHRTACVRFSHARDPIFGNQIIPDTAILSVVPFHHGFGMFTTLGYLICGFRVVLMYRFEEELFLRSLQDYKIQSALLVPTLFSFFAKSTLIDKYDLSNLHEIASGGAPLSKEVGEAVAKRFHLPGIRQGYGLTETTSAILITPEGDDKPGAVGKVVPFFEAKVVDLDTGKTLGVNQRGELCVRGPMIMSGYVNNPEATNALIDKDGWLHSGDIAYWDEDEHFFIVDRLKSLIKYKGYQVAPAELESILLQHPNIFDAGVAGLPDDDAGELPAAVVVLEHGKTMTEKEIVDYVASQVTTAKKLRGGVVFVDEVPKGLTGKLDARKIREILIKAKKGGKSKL
Chain of Nuclear receptor subfamily 1 group I member 3 (Homo sapiens) (Q14994 whole entry, looked up): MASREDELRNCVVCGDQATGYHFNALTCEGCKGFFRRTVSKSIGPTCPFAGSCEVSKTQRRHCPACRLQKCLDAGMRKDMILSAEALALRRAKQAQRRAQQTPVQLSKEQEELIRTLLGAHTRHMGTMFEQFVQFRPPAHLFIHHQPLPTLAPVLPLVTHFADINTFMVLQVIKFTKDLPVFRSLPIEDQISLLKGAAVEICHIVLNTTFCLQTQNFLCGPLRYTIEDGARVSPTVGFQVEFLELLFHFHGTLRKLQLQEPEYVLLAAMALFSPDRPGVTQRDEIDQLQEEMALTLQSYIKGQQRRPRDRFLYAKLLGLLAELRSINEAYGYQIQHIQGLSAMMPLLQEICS

CCCCCCCCCCOC(C)=O
inactive: outcome [1] | outcome [2] | outcome [3] | Potency [4] | outcome [5] | Potency [6] | outcome [7] | outcome [8] | Potency [9] | Potency [10]

NCCOCCN
inactive: outcome [1] | outcome [2] | outcome [3] | Potency [4] | outcome [5] | Potency [6] | outcome [7] | outcome [8] | Potency [9] | Potency [10]

CC1=C(C(=O)O)N2C(=O)[C@@H](NC(=O)[C@H](N)C3=CCC=CC3)[C@H]2SC1
inactive: outcome [1] | outcome [2] | outcome [3] | Potency [4] | outcome [5] | Potency [6] | outcome [7] | outcome [8] | Potency [9] | Potency [10]

CC(C)(CO)C(O)C(=O)NCCCO (configuration not stated)
inactive: outcome [1] | outcome [2] | outcome [3] | Potency [4] | outcome [5] | outcome [7] | outcome [8] | Potency [9] | Potency [10]

CC1=C(O)C(=O)C(C)O1 (configuration not stated)
inactive: outcome [1] | outcome [2] | outcome [3] | Potency [4] | outcome [5] | Potency [6] | outcome [7] | outcome [8] | Potency [9] | Potency [10]

c1ccc2cnccc2c1
inactive: outcome [1] | outcome [2] | outcome [3] | Potency [4] | outcome [5] | outcome [7] | outcome [8] | Potency [9] | Potency [10]

N[C@@H](CSCCCO)C(=O)O
inactive: activity change, negative = cytotoxicity [1] -0.377% [at 15.8 µM] | activity change, negative = cytotoxicity [2] 5.07% [at 19 µM] | activity, negative = inhibition [3] 1.93% [at 19 µM] | Potency [4] | viability change, negative = cytotoxic [5] 1.22% [at 19 µM] | activity change, negative = inhibition [6] -1.72% [at 23.6 µM] | viability change, negative = cytotoxic [7] 3.99% [at 19 µM] | activity change, negative = cytotoxicity [8] 10% [at 19 µM] | activity, negative = inhibition [9] 5.4% [at 19 µM] | activation [10] 0.0803% [at 19 µM]

CC(C)(C)NC[C@H](O)COc1cccc2c1CCCC2=O
inactive: outcome [1] | outcome [2] | outcome [3] | Potency [4] | outcome [5] | Potency [6] | outcome [7] | outcome [8] | Potency [9] | Potency [10]

COCCc1ccccn1
inactive: outcome [1] | outcome [2] | outcome [3] | Potency [4] | outcome [5] | Potency [6] | outcome [7] | outcome [8] | Potency [9] | Potency [10]

Cc1ccc2c(c1)C(=O)c1ccccc1C2=O
inactive: outcome [1] | outcome [2] | outcome [3] | outcome [5] | outcome [7] | outcome [8] | Potency [9]
active: Potency [4] 4.31 µM | Potency [6] 14.1 µM | Potency [10] 27.2 µM

CN(C)CCCO[C@@H]1[C@H]2OC(C)(C)O[C@H]2O[C@@H]1C(O)CO (some centres not stated)
inactive: outcome [1] | outcome [2] | outcome [3] | Potency [4] | outcome [5] | Potency [6] | outcome [7] | outcome [8] | Potency [9] | Potency [10]

Cc1c(NC(=O)c2cccnc2)c(=O)n(-c2ccccc2)n1C
inactive: outcome [1] | outcome [2] | outcome [3] | Potency [4] | outcome [5] | outcome [7] | outcome [8] | Potency [9] | Potency [10]

c1ccc(-c2nn[nH]n2)cc1
inactive: outcome [1] | outcome [2] | outcome [3] | Potency [4] | outcome [5] | outcome [7] | outcome [8] | Potency [9] | Potency [10]

Cn1c(=O)c2[nH]c(Br)nc2n(C)c1=O
inactive: outcome [1] | outcome [2] | outcome [3] | Potency [4] | outcome [5] | Potency [6] | outcome [7] | outcome [8] | Potency [9] | Potency [10]

CC(S)C(C)S (configuration not stated)
inactive: outcome [1] | outcome [2] | outcome [3] | Potency [4] | outcome [5] | outcome [7] | outcome [8] | Potency [9] | Potency [10]

CC(C)c1ccc(C=O)cc1
inactive: outcome [1] | outcome [2] | outcome [3] | Potency [4] | outcome [5] | Potency [6] | outcome [7] | outcome [8] | Potency [9] | Potency [10]

C=C(C)[C@@H]1CC=C(C)CC1
inactive: outcome [1] | outcome [2] | outcome [5] | Potency [6] | outcome [7] | outcome [8] | Potency [9] | Potency [10]

CC1=C(C(=O)O)N2C(=O)[C@@H](NC(=O)[C@H](N)c3ccccc3)[C@H]2SC1
inactive: outcome [1] | outcome [2] | Potency [4] | outcome [5] | Potency [6] | outcome [7] | outcome [8] | Potency [9]

O=C1NC(c2ccccc2)(c2ccccc2)C(=O)N1COP(=O)(O)O
inactive: outcome [1] | outcome [2] | Potency [4] | outcome [5] | Potency [6] | outcome [7] | outcome [8] | Potency [9]

Cc1cc(C)c(C(=O)O)c(C)c1
inactive: outcome [1] | outcome [2] | Potency [4] | outcome [5] | outcome [7] | outcome [8] | Potency [9] | Potency [10]

O=NN(CCCl)C(=O)NC1CCCCC1
inactive: outcome [1] | outcome [2] | Potency [4] | outcome [5] | Potency [6] | outcome [7] | outcome [8] | Potency [9] | Potency [10]

CCCCCCCCCOC(=O)CCCCC(=O)OCCCCCCC
inactive: outcome [1] | outcome [2] | Potency [4] | outcome [5] | Potency [6] | outcome [7] | outcome [8] | Potency [9] | Potency [10]

OCC(O)CN1CCN(c2ccccc2)CC1 (configuration not stated)
inactive: outcome [1] | outcome [2] | outcome [3] | Potency [4] | outcome [5] | outcome [7] | outcome [8] | Potency [9] | Potency [10]

CC(C)CO
inactive: outcome [1] | outcome [2] | Potency [4] | outcome [5] | Potency [6] | outcome [7] | outcome [8] | Potency [9] | Potency [10]

CCC/C=C(\C=O)CC
inactive: outcome [1] | outcome [2] | Potency [4] | outcome [5] | Potency [6] | outcome [7] | outcome [8] | Potency [9] | Potency [10]
